From PubChem BioAssay AID686954 (Sanford-Burnham Center for Chemical Genomics, 2013)
About 240 (0.8%) of roughly 30,000 compounds were called active. The full list was thinned out, with actives kept by preference. Values without a mark were called inactive.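 How the source made its calls: active means at 10 µM dose, at least 30% inhibition, measured as corrected fluorescence normalized to stimulator and neutral control wells; inactive means the rest.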

Each compound was assayed against Protein artemis (Homo sapiens) (UniProt Q96SD1) (assay: blockers of Artemis DNA hairpin overhang cleavage – biochemical, fluorescence intensity, FAM/BHQ-1 hairpin substrate, primary screen (AID 686954)). Details: recombinant Artemis, quenched FAM hairpin cleavage fluorescence; at 10 µM; hits give high values.
Chain of Protein artemis (Homo sapiens) (Q96SD1 whole entry, looked up): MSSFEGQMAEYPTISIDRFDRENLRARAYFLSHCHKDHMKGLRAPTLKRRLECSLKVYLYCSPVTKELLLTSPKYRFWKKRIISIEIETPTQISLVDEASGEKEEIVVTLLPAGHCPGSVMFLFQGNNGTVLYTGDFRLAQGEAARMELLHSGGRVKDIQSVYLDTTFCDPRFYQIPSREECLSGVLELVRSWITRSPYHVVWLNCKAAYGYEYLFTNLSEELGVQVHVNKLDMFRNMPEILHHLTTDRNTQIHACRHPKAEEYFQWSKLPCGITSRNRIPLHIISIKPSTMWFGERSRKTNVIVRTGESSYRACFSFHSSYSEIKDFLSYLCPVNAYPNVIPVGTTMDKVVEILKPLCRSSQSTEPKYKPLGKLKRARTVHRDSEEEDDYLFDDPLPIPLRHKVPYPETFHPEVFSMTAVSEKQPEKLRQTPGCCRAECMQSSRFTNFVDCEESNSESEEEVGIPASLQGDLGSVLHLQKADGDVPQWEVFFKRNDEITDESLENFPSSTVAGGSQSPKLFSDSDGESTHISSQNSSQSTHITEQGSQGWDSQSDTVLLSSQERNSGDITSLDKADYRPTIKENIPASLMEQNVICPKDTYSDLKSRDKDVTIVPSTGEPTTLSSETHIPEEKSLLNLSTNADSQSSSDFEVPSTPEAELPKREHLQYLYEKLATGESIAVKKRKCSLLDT
Work on `Cc1cccc(-n2cnc(C(=O)Nc3cccnc3)c2)n1` yielded an inhibition of 9.43%.
In the case of `CC(=O)Oc1ccc(C)cc1N1C(=O)c2ccc(C(=O)O)cc2C1=O`, the inhibition is reported as 0.06%.
Work on `CCNc1nc(N)nc(-c2cc(Cl)ccc2OC)n1` yielded an inhibition of -15.5%.
In the case of `CCCC1(C(=O)OCC)NC(c2ccc(N(C)C)cc2)C2C(=O)N(c3ccc4c(c3)OCCO4)C(=O)C21` (stereo not drawn), the inhibition is reported as -2.24%.
`CCN1CCN(C(=O)/C=C\C(=O)O)CC1` was tested, and the inhibition was 0.01%.
Compound `Cc1ccc(SCC(=O)Nc2ncc(C)s2)cc1` has an inhibition of 3.54%.
`Cc1ccc(OCC(=O)N/N=C/c2ccncc2)cc1` gave an inhibition of -5.31%.
Compound `CCCc1nc2sc3c(c2c(=O)n1NC(=O)CCCl)CCCC3` has an inhibition of -7.23%.
`O=C(CSc1nnc(-c2ccco2)n1-c1ccccc1)NCCc1ccccc1` was tested, and the inhibition was 5.03%.
With `O=C(Oc1cccnc1)c1cc2ccccc2oc1=O` the inhibition was 4.63%.
With `O=c1c2ccccc2nc2n1C(CSCc1ccccc1)CS2` (stereo not drawn) the inhibition was 2.82%.
For `COc1ccc(/C(O)=C2/C(=O)C(=O)N(CC3CCCO3)C2c2ccc(OC)c(OC)c2)cc1` (stereo not drawn), the inhibition was -5.65%.
Work on `Cc1ccc2[nH]c3c(=O)n(Cc4ccccn4)cnc3c2c1` yielded an inhibition of 3.97%.
Compound `CC(C)(O)C(=O)NN(C(=O)c1ccccc1)c1cccc(Br)c1` has an inhibition of -17.1%.
In the case of `O=C(N/N=C/c1ccc(O)c(O)c1)C1c2ccccc2Oc2ccccc21`, the inhibition is reported as 30.2% (active).
`COc1ccc(-c2nn(-c3ccccc3)cc2C(=O)Nc2nc(CC(C)=O)ns2)cc1` was tested, and the inhibition was 45.9% (active).
`CCOC(=O)C1=C(CNC2CCCCC2)NC(=O)NC1c1cc(C)ccc1C` (stereo not drawn) gave an inhibition of -5.92%.
`Cc1cc2c(cc1C)N(C(=O)CN1C(=O)c3ccccc3C1=O)C(C)(C)c1ssc(=S)c1-2` showed an inhibition of 2.13%.
`O=C(Cn1c(-c2cscn2)nc2ccccc21)Nc1ccc(Cl)cc1` gave an inhibition of 6.18%.
Work on `CCCn1c(C)cc(C(=O)COC(=O)c2c(C)nn(-c3ccccc3)c2C)c1C` yielded an inhibition of 10.5%.
Work on `O=C(Cn1cncn1)N/N=C/c1c2ccccc2cc2ccccc12` yielded an inhibition of -6.23%.
For `CCOC(=O)N1CCN(C(=O)CN(C2CCCCC2)S(C)(=O)=O)CC1`, the inhibition was -1.82%.
For `CCOC(=O)c1nc(N)sc1C(=O)OCC`, the inhibition was -6.13%.
`CCOC(=O)c1cnc(-c2ccccc2)nc1Oc1ccc(C)cc1` gave an inhibition of 7.75%.
With `CCCCOC(=O)Nc1sc2nc(C)cc(C)c2c1-n1cccc1` the inhibition was 6.76%.
For `Cc1c(Cl)c([N+](=O)[O-])nn1Cc1ccc(C(=O)N/N=C\c2cc(Cl)ccc2O)o1`, the inhibition was 31% (active).
For `CC(=O)Oc1ccc(NC(=O)CCC2CCCCC2)c(C(=O)O)c1`, the inhibition was -1.44%.
In the case of `Cc1cc(C)n(-c2nc(SCC(=O)N3CCCC3)c3c4c(sc3n2)CCCC4)n1`, the inhibition is reported as 40.1% (active).
Work on `COCCCn1c(SCC(=O)Nc2ccccc2)nnc1-c1ccncc1` yielded an inhibition of -5.35%.
In the case of `C=CCn1c(N)cc(=O)nc1SCC(=O)Nc1cccc2ccccc12`, the inhibition is reported as -2.38%.
With `CCc1ccc(/C=N/NC(=O)c2ccc(OC3CCCC3)cc2)s1` the inhibition was 14.9%.
`CCOC(=O)c1cc(C#N)c(N2CCCCC2)nc1-c1ccccc1` gave an inhibition of 1.24%.
With `O=C(N/N=C\c1ccc(-c2ccc(Cl)c(Cl)c2)o1)C(=O)N1CCCC1` the inhibition was 10.4%.
For `O=C(N/N=C/c1ccsc1)c1cc(O)cc(O)c1`, the inhibition was 10.2%.
In the case of `C/C(=N\NC(=O)c1ccccc1C)c1ccc(N2CCOCC2)cc1`, the inhibition is reported as 0.87%.
For `CCOc1cc(C(=S)N2CCOCC2)ccc1O`, the inhibition was 44.1% (active).
`Cc1ccc(C2NC(=S)NC3=C2N2CCC3CC2)cc1` (stereo not drawn) gave an inhibition of -3.09%.
`O=C(COc1cc(Cl)c(Cl)cc1Cl)NC(=O)NC1CCCC1` showed an inhibition of 5.4%.
Compound `COc1ccc(-c2cc(C(=O)n3cnc4ccccc43)c3ccccc3n2)cc1` has an inhibition of 0.93%.
`Cn1c(CO)cnc1SCc1ccccc1` was tested, and the inhibition was -0.47%.
`O=C(O)C1CC=CCC1C(=O)Nc1ccccc1C(=O)N1CCN(c2ccccc2)CC1` (stereo not drawn) was tested, and the inhibition was 11.9%.
For `COc1ccc(CCN2C(=O)C3CC=C(C)CC3C2=O)cc1OC` (stereo not drawn), the inhibition was -6.71%.
Compound `CC1CCc2c(c3ccccc3[nH]c2=O)O1` (stereo not drawn) has an inhibition of 13.8%.
Work on `COc1cc(CNCc2cccs2)cc(Br)c1OC` yielded an inhibition of -2.14%.
Work on `CCCCNC(=O)CSc1nc2ccc(NC(=O)CSc3nnc(COc4ccccc4C)n3C)cc2s1` yielded an inhibition of 1.88%.
Work on `CCOC(=O)C1=NNC2(c3ccc(Cl)cc3)C(=O)N(c3cc(C)cc(C)c3)C(=O)C12` (stereo not drawn) yielded an inhibition of 1.03%.
In the case of `Cc1cccc(CSc2nnc(NC(=O)CSc3nnc(C)s3)s2)c1`, the inhibition is reported as 4.19%.
Compound `CC(=O)c1sc(NC(=O)c2cccc3ccccc23)nc1C` has an inhibition of 5.24%.
Compound `CCOC(=O)c1nc(Nc2ccc(C(=O)OC)cc2)c2ccccc2n1` has an inhibition of -0.44%.
Compound `COc1ccc(-n2nnnc2SCc2nc(N)nc(N3CCOCC3)n2)cc1` has an inhibition of -0.42%.
In the case of `O=C(NCC1CCCO1)c1ccc2ccccc2n1` (stereo not drawn), the inhibition is reported as 1.24%.
For `NC(=O)COc1ccc(/C=N/NC(=O)C2CCCN2S(=O)(=O)c2ccc(Cl)cc2)cc1` (stereo not drawn), the inhibition was 0.47%.
`CC(=O)N1Cc2ccccc2CC1C(=O)O` (stereo not drawn) was tested, and the inhibition was -0.69%.
